# Reference: PubChem BioAssay
# For some of these results: Entries with a potency or affinity are not part of this list. Results filed as inconclusive are left out. The list shows a part of the results. Activity calls are given as the source filed them. Unless noted, no rule for the calls is given here.
# Assays:
# [1] = inhibitors of CMV-promoter luciferase reporter, dose response, counter-screen for Pax8 inhibitor project, cell-based, HEK293, luminescence, dry powder (AID 743020;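 active = signal-lowering compounds whose fitted half-maximal concentration is at or below twice the top tested dose in every run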;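 also: HEK293 cells stably expressing the CMV luciferase reporter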)
# [2] = non-specific cell cytotoxicity, dose response, cytotoxicity control for PAX8 inhibitor project, plate reader, dry powder samples (AID 743021)
# [3] = IOSE-T80 ovarian epithelial cell cytotoxicity, dose response, cytotoxicity control for PAX8 inhibitor project, plate reader, dry powder samples (AID 743045);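 also: 0% = neutral control median and -100% = positive control median; more negative values mean more cell killing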
# [4] = A2780 ovarian cancer cell cytotoxicity, dose response, cytotoxicity control, plate reader, dry powder samples (AID 743046);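 also: 0% = neutral control wells and -100% = cytotoxic reference compound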
# [5] = NIH:OVCAR-3 ovarian cancer cell cytotoxicity, dose response, PAX8 inhibitor project, plate reader, dry powder samples (AID 743044); conditions: max activity: at 35 µM, stronger effect = lower value unless noted
# [6] = cytotoxicity in OVCAR8 ovarian cancer cells, dose response, PAX8 project, cell-based, plate reader, dry powder samples (AID 743197)
# [7] = IGROV1 ovarian cancer cell cytotoxicity, dose response, PAX8 inhibitor project, plate reader, dry powder samples (AID 743043);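 also: more negative means fewer viable cells or more cytotoxicity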
# [8] = HepG2 cell cytotoxicity, dose response, cytotoxicity control, plate reader, cherry-pick, antagonist series (AID 743416);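 also: 0% = neutral control wells and -100% = positive control wells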
# [9] = Ring1 mRNA increase in mouse ESCs, confirmation, esBAF inhibitor project, cell-based, mouse ESC, RT-qPCR, cherry-pick (AID 743176;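 active = Ring1 gene expression raised more than 2-fold over untreated cells in both replicates at either tested dose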;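 also: Ring1 transcript normalised to actin housekeeping signal by TaqMan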); conditions: mouse ESC E14, Ring1 mRNA RT-qPCR fold change, stronger effect = higher value
# [10] = Fgf4 mRNA decrease in mouse ESCs, confirmation, esBAF inhibitor project, cell-based, mouse ESC, RT-qPCR, cherry-pick (AID 743177;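 active = Fgf4 expression under 0.8 fold of control in both repeat measurements at one or both tested doses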;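 also: Fgf4 transcript normalised to actin in duplex TaqMan qPCR; cells exposed to compound for 24 h before lysis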); conditions: mouse ESC E14, Fgf4 mRNA qPCR fold change, stronger effect = lower value
# [11] = esBAF inhibition via Bmi1 de-repression, confirmation, cell-based, RT-qPCR, mouse ESC, single point, cherry-pick (AID 743180;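 active = Bmi1 expression fold change above 6 at either tested concentration, seen in replicate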); conditions: mouse ESC E14, Bmi1 mRNA qPCR fold, stronger effect = higher value
# [12] = A549 cell cytotoxicity, cytotoxicity control, plate reader, single point, cherry-pick (AID 743188); conditions: at 25 µM
# [13] = HepG2 cell cytotoxicity, cytotoxicity control, plate reader, single point, cherry-pick (AID 743189; in the data active = activity change below about -50%); conditions: at 25 µM, stronger effect = lower value
# [14] = HEK293 cell cytotoxicity, cytotoxicity control, plate reader, single point, cherry-pick (AID 743190; in the data active = activity change below about -38%, passing the limit was not always enough); conditions: at 25 µM
# [15] = A549 cell cytotoxicity, dose response, cytotoxicity control, plate reader, cherry-pick, antagonist series (AID 743412);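 also: 0% = neutral control wells and -100% = positive control wells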
smiles,measurement,setting,value
C[C@H]1CCCCO[C@@H](CN(C)Cc2ccc(C(F)(F)F)cc2)[C@@H](C)CN([C@@H](C)CO)C(=O)c2cc(NC(=O)c3ccccc3)ccc2O1,outcome,[1],inactive
same,outcome,[2],inactive
same,outcome,[3],inactive
same,outcome,[4],inactive
C[C@@H]1CCCCO[C@@H](CN(C)S(=O)(=O)c2ccc(Cl)cc2)[C@H](C)CN([C@H](C)CO)C(=O)c2cc(NS(=O)(=O)c3ccc(F)cc3)ccc2O1,outcome,[1],inactive
same,outcome,[2],inactive
same,max activity,[5],"22.4% [at 2.1 µM, stronger effect = lower value] (inactive)"
same,outcome,[3],inactive
same,outcome,[4],inactive
same,outcome,[6],inactive
C[C@H]1CN([C@@H](C)CO)C(=O)c2cc(NS(=O)(=O)c3ccccc3)ccc2O[C@@H]1CN(C)Cc1ccc(Oc2ccccc2)cc1,outcome,[1],inactive
same,outcome,[2],inactive
same,outcome,[7],inactive
same,max activity,[5],"-20.4% [at 8 µM, stronger effect = lower value] (inactive)"
same,outcome,[3],inactive
same,outcome,[6],inactive
N#C[C@@H]1[C@H](c2ccc(C#CC3CCCCC3)cc2)[C@H](CO)N1S(=O)(=O)c1ccccc1,outcome,[1],inactive
same,outcome,[2],inactive
same,outcome,[3],inactive
same,outcome,[4],inactive
same,outcome,[6],inactive
Cc1ccc(S(=O)(=O)Nc2ccc3c(c2)CC(=O)N([C@H](C)CO)C[C@H](C)[C@H](CN(C)S(=O)(=O)c2ccc(F)cc2)O3)cc1,outcome,[1],inactive
same,outcome,[2],inactive
same,outcome,[7],inactive
same,outcome,[3],inactive
same,outcome,[4],inactive
same,outcome,[6],inactive
CCN(CC(=O)Nc1c(F)cccc1F)C(=O)c1cc(S(=O)(=O)N(C)C)ccc1N1CCCC1,outcome,[1],inactive
same,outcome,[2],inactive
same,outcome,[5],inactive
same,outcome,[3],inactive
same,outcome,[4],inactive
C[C@@H]1CCCCO[C@H](CN(C)C(=O)C2CCCCC2)[C@@H](C)CN([C@@H](C)CO)C(=O)c2cc(NC(=O)Nc3ccc(F)cc3)ccc2O1,outcome,[1],inactive
same,outcome,[2],inactive
same,outcome,[3],inactive
Cc1nc2sc(C(c3ccco3)N3CCN(C(c4ccccc4)c4ccccc4)CC3)c(O)n2n1 (configuration not stated),outcome,[1],inactive
same,outcome,[2],inactive
same,outcome,[3],inactive
same,outcome,[4],inactive
COc1ccc(C)cc1NS(=O)(=O)c1ccc(-c2cnc(C3CC3)o2)cc1,outcome,[2],inactive
COc1ccc(-c2ccc(C3[C@@H]4CN(C(=O)Nc5cccc(F)c5)C[C@H]3N4)cc2)cc1 (some centres not stated),outcome,[1],inactive
same,outcome,[3],inactive
same,outcome,[4],inactive
C[C@H]1CN([C@@H](C)CO)C(=O)Cc2cc(NC(=O)NC3CCCCC3)ccc2O[C@H]1CN(C)S(=O)(=O)c1ccc(Cl)cc1,outcome,[1],inactive
same,outcome,[2],inactive
same,outcome,[7],inactive
same,outcome,[3],inactive
same,outcome,[4],inactive
same,outcome,[6],inactive
O=C(Nc1cccc(-c2ccc(N3CCCCC3)nn2)c1)C(F)(F)F,outcome,[2],inactive
Cn1nnnc1Sc1ncnc2scc(-c3cccc(S(C)(=O)=O)c3)c12,outcome,[2],inactive
Cc1ccsc1/C=N/Nc1cccc(C(=O)O)c1,outcome,[1],inactive
same,outcome,[2],inactive
same,outcome,[8],inactive
C[C@@H]1CN([C@H](C)CO)C(=O)c2cc(NS(=O)(=O)c3ccc(Cl)cc3)ccc2O[C@@H](C)CCCCO[C@@H]1CN(C)Cc1ccccc1,outcome,[1],inactive
same,outcome,[7],inactive
same,max activity,[5],"22% [at 1 µM, stronger effect = lower value] (inactive)"
same,outcome,[3],inactive
same,outcome,[4],inactive
same,outcome,[6],inactive
C[C@H]1CCCCO[C@H](CN(C)Cc2ccc(C(F)(F)F)cc2)[C@@H](C)CN([C@@H](C)CO)C(=O)c2cc(NS(=O)(=O)c3ccc(Cl)cc3)ccc2O1,outcome,[1],inactive
same,outcome,[2],inactive
same,max activity,[5],"16.3% [at 1 µM, stronger effect = lower value] (inactive)"
same,outcome,[3],inactive
same,outcome,[4],inactive
CC(=O)NC(c1ccc(Cl)cc1)c1ccc2cccnc2c1O (configuration not stated),outcome,[2],inactive
C[C@@H]1CN([C@@H](C)CO)C(=O)Cc2cc(NS(=O)(=O)c3ccc(Cl)cc3)ccc2O[C@H]1CN(C)Cc1ccc(Oc2ccccc2)cc1,outcome,[1],inactive
same,outcome,[2],inactive
same,outcome,[3],inactive
same,outcome,[4],inactive
COc1cc(C2C3=C(COC3=O)Oc3cc4c(cc32)OCO4)cc(OC)c1O (configuration not stated),outcome,[2],inactive
CCC(=O)NC(c1ccc(C)cc1)c1ccc2cccnc2c1O (configuration not stated),outcome,[2],inactive
Cc1ccc(S(=O)(=O)CC(CN2CCCCC2)N2CCCCC2)cc1 (configuration not stated),outcome,[1],inactive
same,outcome,[2],inactive
same,outcome,[5],inactive
same,outcome,[3],inactive
same,outcome,[4],inactive
CCCC1=Nc2cc(C(=O)NCCCOCC)ccc2Sc2ccccc21,outcome,[2],inactive
Cc1ccc(S(=O)(=O)N(C)C[C@H]2Oc3cc(C#Cc4ccncc4)ccc3S(=O)(=O)N([C@@H](C)CO)C[C@@H]2C)cc1,outcome,[1],inactive
same,outcome,[2],inactive
same,outcome,[7],inactive
same,outcome,[3],inactive
same,outcome,[4],inactive
Cc1c(Nc2cc(Cl)c3nonc3c2[N+](=O)[O-])c(=O)n(-c2ccccc2)n1C,outcome,[2],inactive
Brc1ccc(-n2cc(-c3ccccc3)c3c(NN4CCOCC4)ncnc32)cc1,outcome,[2],inactive
C[C@@H]1CN([C@@H](C)CO)S(=O)(=O)c2ccc(C#CC3CCCC3)cc2O[C@H]1CN(C)Cc1cccnc1,outcome,[7],inactive
same,outcome,[3],inactive
same,outcome,[6],inactive
COCC(=O)N1[C@H](CO)[C@H](c2ccc(-c3cccnc3)cc2)[C@@H]1C#N,outcome,[2],inactive
same,outcome,[7],inactive
same,outcome,[5],inactive
same,outcome,[3],inactive
same,outcome,[4],inactive
COc1cc2nc(C3CCC3)nc(N3CCN(c4ccccc4OC)CC3)c2cc1OC,outcome,[2],inactive
C#CCN(C[C@@H]1[C@@H](OC(=O)NCC2CCCCC2)[C@@H](OC(=O)NCC2CCCCC2)Cn2c(=O)ccc(=O)n21)S(=O)(=O)c1ccc(C)cc1,outcome,[2],inactive
COc1cc2ccccc2cc1C(=O)Nc1ccccc1C,fold change,"[9]; Ring1 fold increase, at 7 µM",1.25
same,fold change,[9]; at 33 µM,0.965 (inactive)
same,Fgf4 expression fold change,"[10]; Fgf4 expression, at 7 µM",0.978
same,Fgf4 expression fold change,[10]; at 33 µM,0.878 (inactive)
same,fold change,"[11]; Bmi1 de-repression, at 7 µM",1.37
same,fold change,[11]; at 33 µM,1.49 (inactive)
same,cell viability change % (negative = cytotoxic),[12],-15.3% (inactive)
same,"activity change, negative = inhibition",[13],-26.3% (inactive)
same,"activity change, negative = inhibition",[14],-24.6% (inactive)
CN(C(=O)OC(C)(C)C)c1ccc(-c2nc3ccccc3s2)cc1,outcome,[2],inactive
same,outcome,[15],inactive
COc1ccc(C(=O)c2ccc(Cl)c([N+](=O)[O-])c2)cc1,outcome,[2],inactive
COc1ccccc1C#Cc1ccc([C@H]2[C@@H](CO)N(C(=O)C3CCCC3)[C@H]2C#N)cc1,outcome,[3],inactive
same,outcome,[4],inactive
COc1cc(-c2cnc3c(NC=O)cc(-c4ccccc4)cn23)cc(OC)c1OC,outcome,[2],inactive
O=C(CCCN1C(=O)/C(=C\c2ccccc2OC(F)F)SC1=S)Nc1cccnc1,outcome,[2],inactive
same,outcome,[4],inactive
